# Laboratory results published in ChEMBL document CHEMBL1961873, “Compounds: GSK PKIS; Assays: Nanosyn kinase panel” (2012).
# What was measured:
# [1] = biological target: Sphingosine kinase 1 (Homo sapiens) (UniProt Q9NYA1); settings: at 1 µM;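 further: mean SPHK1 inhibition value reported from the GSK PKIS kinase panel screen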
# [2] = biological target: T1, Sphingosine kinase 2 (Homo sapiens) (UniProt Q9NRA0); settings: at 0.1 µM
# T1 sequence (whole entry): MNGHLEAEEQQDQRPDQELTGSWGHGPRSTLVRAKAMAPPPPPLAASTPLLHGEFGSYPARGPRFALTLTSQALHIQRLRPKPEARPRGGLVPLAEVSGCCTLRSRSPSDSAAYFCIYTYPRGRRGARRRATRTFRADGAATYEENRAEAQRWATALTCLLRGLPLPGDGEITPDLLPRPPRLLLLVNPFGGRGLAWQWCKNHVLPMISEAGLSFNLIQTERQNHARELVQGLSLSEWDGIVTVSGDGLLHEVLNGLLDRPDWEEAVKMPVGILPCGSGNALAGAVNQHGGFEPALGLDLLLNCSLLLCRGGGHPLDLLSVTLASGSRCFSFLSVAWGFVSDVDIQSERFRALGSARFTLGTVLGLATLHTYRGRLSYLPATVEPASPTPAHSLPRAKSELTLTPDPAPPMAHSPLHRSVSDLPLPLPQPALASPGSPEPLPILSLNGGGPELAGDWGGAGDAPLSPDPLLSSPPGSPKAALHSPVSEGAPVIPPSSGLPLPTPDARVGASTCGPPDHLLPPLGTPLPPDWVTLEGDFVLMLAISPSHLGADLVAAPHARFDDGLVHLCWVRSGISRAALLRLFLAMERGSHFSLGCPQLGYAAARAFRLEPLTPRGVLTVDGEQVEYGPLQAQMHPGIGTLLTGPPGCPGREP
# [3] = biological target: T1, Sphingosine kinase 2 (Homo sapiens); settings: at 1 µM
# [4] = biological target: Casein kinase II subunit alpha (Homo sapiens) (UniProt P68400); settings: at 0.1 µM
# Casein kinase II subunit alpha (Homo sapiens), sequence (P68400 whole entry, looked up): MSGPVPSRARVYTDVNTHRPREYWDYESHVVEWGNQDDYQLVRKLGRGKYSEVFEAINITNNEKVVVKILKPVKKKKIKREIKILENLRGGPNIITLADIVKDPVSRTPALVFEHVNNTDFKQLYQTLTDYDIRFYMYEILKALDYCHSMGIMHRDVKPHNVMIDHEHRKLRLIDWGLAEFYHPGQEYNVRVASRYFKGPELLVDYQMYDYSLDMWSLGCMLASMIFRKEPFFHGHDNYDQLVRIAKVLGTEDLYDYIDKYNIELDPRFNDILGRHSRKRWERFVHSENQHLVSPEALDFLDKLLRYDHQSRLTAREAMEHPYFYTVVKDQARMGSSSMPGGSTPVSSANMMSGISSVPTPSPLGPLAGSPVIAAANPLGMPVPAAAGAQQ
# [5] = biological target: Casein kinase II subunit alpha (Homo sapiens) (UniProt P68400); settings: at 1 µM
# [6] = biological target: T2, Inhibitor of nuclear factor kappa-B kinase subunit alpha (Homo sapiens) (UniProt O15111); settings: at 0.1 µM
# T2 sequence (whole entry): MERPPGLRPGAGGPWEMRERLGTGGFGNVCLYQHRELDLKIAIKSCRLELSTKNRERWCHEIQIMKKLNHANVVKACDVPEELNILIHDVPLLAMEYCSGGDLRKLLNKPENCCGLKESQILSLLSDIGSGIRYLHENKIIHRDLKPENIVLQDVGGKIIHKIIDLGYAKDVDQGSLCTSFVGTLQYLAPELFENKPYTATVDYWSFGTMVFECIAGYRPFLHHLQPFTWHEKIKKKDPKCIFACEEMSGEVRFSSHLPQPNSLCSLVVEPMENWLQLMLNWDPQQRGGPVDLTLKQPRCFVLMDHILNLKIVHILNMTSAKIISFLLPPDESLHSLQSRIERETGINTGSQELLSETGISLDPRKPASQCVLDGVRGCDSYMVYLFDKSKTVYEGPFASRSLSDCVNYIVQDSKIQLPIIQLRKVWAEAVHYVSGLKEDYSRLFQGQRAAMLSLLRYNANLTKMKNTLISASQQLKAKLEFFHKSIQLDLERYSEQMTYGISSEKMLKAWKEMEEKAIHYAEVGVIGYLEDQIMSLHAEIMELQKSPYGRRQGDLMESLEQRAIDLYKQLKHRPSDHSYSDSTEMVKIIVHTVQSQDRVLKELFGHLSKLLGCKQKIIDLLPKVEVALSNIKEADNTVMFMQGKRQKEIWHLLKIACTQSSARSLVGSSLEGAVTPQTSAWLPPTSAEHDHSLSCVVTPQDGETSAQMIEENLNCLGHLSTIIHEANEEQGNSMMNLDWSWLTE
# [7] = biological target: T2, Inhibitor of nuclear factor kappa-B kinase subunit alpha (Homo sapiens); settings: at 1 µM
# [8] = biological target: T3, Inhibitor of nuclear factor kappa-B kinase subunit beta (Homo sapiens) (UniProt O14920); settings: at 0.1 µM
# T3 sequence (whole entry): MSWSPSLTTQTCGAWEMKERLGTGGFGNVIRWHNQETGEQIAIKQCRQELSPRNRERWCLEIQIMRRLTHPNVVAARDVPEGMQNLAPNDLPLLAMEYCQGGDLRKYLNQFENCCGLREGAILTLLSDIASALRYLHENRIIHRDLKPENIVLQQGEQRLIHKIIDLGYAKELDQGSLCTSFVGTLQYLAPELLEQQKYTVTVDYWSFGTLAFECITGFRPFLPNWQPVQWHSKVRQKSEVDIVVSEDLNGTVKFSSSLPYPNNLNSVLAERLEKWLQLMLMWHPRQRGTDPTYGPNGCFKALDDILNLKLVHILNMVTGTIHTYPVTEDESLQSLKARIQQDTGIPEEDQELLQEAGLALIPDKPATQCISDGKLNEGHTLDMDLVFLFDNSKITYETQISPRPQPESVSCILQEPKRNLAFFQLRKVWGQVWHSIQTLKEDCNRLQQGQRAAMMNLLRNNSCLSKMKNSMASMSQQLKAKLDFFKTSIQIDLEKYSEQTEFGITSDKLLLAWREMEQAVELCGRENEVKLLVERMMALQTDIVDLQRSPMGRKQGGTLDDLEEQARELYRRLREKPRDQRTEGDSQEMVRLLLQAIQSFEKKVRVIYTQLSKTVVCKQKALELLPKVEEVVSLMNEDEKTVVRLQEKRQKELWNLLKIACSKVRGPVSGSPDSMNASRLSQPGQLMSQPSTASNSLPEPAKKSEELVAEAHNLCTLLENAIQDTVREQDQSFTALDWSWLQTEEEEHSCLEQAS
# [9] = biological target: T3, Inhibitor of nuclear factor kappa-B kinase subunit beta (Homo sapiens); settings: at 1 µM
# [10] = biological target: T4, Inhibitor of nuclear factor kappa-B kinase subunit epsilon (Homo sapiens) (UniProt Q14164); settings: at 0.1 µM
# T4 sequence (whole entry): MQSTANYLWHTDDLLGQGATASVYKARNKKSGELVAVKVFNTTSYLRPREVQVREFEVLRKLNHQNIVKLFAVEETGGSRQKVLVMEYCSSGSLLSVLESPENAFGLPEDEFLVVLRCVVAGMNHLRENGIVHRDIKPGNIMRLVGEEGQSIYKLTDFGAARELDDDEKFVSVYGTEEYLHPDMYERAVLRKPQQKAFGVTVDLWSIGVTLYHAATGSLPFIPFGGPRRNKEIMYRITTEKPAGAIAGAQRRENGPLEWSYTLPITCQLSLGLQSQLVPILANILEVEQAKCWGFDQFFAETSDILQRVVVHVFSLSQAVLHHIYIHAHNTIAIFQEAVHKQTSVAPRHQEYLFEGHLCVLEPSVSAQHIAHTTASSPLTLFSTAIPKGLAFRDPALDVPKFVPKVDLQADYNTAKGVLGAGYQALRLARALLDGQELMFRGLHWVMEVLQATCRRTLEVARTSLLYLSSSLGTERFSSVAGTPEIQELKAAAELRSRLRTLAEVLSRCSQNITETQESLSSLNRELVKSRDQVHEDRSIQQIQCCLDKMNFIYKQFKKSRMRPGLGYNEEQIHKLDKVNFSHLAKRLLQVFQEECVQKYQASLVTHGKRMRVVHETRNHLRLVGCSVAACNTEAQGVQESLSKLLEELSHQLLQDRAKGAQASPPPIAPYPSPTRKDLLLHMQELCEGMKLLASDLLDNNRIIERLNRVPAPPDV
# [11] = biological target: T4, Inhibitor of nuclear factor kappa-B kinase subunit epsilon (Homo sapiens); settings: at 1 µM
# [12] = biological target: T5, Serine/threonine-protein kinase Nek1 (Homo sapiens) (UniProt Q96PY6); settings: at 0.1 µM
# T5 sequence (whole entry): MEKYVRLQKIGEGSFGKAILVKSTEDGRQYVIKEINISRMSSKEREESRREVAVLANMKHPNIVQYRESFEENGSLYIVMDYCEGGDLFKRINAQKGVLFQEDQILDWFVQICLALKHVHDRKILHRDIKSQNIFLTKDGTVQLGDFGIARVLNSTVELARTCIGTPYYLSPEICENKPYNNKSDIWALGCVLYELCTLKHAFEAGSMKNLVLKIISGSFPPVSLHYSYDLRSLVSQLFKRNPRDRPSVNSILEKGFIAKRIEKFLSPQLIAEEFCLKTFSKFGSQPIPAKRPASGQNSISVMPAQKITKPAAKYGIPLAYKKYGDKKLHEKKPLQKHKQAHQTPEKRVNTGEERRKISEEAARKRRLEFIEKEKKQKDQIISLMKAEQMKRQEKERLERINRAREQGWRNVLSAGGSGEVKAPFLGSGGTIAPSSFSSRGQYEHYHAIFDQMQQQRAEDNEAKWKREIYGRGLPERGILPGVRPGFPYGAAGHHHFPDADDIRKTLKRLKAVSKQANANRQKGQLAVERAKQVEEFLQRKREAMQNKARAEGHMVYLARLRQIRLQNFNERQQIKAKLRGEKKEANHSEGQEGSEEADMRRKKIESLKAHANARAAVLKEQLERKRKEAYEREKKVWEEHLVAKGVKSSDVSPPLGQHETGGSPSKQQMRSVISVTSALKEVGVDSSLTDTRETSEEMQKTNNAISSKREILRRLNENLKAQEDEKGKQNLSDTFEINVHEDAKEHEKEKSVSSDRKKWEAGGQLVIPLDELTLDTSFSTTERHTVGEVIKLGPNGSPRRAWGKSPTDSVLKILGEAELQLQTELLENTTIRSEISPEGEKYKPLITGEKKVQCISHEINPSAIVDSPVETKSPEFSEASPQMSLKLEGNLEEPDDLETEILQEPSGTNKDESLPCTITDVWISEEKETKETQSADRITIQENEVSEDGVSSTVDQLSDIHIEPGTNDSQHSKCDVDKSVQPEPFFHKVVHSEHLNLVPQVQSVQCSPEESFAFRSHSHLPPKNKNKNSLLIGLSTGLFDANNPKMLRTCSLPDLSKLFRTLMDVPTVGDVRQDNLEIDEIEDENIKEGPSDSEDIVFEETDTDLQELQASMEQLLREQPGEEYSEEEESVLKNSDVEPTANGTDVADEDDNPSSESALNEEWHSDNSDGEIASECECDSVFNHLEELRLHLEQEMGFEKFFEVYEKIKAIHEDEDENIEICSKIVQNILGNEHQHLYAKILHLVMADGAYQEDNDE
# [13] = biological target: T5, Serine/threonine-protein kinase Nek1 (Homo sapiens); settings: at 1 µM
# [14] = biological target: T6, Serine/threonine-protein kinase Nek2 (Homo sapiens) (UniProt P51955); settings: at 0.1 µM
# T6 sequence (whole entry): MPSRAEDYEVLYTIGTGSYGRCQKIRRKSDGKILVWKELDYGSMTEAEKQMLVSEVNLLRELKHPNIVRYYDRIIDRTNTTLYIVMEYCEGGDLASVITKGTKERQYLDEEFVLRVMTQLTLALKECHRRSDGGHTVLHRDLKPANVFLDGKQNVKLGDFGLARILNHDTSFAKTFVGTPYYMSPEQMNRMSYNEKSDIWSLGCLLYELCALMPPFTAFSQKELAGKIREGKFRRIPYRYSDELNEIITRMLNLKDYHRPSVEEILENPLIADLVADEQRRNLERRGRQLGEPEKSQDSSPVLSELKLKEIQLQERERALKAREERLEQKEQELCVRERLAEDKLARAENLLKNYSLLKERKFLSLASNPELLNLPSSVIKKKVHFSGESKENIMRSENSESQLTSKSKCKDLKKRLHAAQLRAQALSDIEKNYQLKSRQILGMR
# [15] = biological target: T6, Serine/threonine-protein kinase Nek2 (Homo sapiens); settings: at 1 µM
# [16] = biological target: Serine/threonine-protein kinase Nek6 (Homo sapiens) (UniProt Q9HC98); settings: at 0.1 µM
# Serine/threonine-protein kinase Nek6 (Homo sapiens), sequence (Q9HC98 whole entry): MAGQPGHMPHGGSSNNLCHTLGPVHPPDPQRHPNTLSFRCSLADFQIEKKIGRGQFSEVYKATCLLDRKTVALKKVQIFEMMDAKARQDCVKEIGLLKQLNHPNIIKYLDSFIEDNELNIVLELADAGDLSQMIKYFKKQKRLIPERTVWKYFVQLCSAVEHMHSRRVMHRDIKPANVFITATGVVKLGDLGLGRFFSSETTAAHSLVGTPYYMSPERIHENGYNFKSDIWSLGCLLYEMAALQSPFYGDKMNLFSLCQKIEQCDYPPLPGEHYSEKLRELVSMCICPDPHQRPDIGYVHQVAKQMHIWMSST
# [17] = biological target: Serine/threonine-protein kinase Nek6 (Homo sapiens) (UniProt Q9HC98); settings: at 1 µM
# [18] = biological target: Serine/threonine-protein kinase Nek7 (Homo sapiens) (UniProt Q8TDX7); settings: at 0.1 µM
# Serine/threonine-protein kinase Nek7 (Homo sapiens), sequence (Q8TDX7 whole entry, looked up): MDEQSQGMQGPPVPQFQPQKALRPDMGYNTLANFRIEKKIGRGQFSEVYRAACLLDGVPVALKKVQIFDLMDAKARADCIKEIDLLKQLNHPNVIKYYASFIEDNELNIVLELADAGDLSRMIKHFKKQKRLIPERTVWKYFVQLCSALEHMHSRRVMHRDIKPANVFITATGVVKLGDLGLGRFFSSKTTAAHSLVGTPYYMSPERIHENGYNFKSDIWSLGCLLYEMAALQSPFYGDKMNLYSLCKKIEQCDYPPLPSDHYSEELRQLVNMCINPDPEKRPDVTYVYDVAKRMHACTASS
# [19] = biological target: Serine/threonine-protein kinase Nek7 (Homo sapiens) (UniProt Q8TDX7); settings: at 1 µM
# [20] = biological target: T7, Serine/threonine-protein kinase Nek9 (Homo sapiens) (UniProt Q8TD19); settings: at 0.1 µM;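 further: reported value is the mean percent inhibition of NEK9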
# T7 sequence (whole entry): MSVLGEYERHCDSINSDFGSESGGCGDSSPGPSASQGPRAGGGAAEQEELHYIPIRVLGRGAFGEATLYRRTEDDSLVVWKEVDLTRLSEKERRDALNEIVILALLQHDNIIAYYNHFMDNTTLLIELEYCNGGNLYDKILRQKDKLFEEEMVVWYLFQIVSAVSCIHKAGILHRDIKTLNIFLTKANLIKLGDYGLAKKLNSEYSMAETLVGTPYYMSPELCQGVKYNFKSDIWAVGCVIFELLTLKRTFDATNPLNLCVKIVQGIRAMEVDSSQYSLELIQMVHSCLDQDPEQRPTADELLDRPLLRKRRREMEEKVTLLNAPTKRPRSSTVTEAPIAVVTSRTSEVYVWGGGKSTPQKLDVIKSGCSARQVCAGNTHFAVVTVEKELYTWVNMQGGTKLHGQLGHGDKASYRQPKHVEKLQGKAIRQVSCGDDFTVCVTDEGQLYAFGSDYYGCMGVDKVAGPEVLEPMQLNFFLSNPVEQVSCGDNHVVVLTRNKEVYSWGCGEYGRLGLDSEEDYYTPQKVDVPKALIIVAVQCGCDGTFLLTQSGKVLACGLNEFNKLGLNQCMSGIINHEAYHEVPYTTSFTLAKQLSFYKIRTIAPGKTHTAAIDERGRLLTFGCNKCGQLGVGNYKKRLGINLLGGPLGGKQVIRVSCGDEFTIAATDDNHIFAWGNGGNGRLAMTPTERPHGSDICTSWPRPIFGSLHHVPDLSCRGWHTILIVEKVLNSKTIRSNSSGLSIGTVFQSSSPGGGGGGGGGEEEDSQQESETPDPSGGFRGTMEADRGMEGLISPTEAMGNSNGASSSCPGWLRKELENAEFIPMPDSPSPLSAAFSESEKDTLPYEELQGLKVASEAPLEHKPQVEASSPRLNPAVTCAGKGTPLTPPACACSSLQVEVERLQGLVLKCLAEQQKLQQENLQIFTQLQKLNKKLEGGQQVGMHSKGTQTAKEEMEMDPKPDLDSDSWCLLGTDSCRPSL
# Sphingosine kinase 1 (Homo sapiens), sequence (Q9NYA1 whole entry): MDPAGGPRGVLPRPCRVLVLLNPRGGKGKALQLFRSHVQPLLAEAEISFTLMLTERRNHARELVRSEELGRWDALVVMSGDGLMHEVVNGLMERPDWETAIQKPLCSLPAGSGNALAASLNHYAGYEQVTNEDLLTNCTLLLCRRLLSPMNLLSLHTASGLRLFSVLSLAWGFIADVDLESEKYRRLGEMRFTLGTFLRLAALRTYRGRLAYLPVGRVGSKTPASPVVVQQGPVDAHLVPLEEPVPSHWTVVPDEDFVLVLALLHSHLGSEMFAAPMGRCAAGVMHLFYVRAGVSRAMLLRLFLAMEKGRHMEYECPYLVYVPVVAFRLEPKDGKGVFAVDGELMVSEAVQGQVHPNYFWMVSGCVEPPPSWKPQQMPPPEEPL
smiles,measurement,setting,value
CNC(=O)c1cncc(/C=C/c2c(C)cccc2C)c1,inhibition,[1],-1.57%
same,inhibition,[2],0.8%
same,inhibition,[3],2.92%
same,inhibition,[4],1.93%
same,inhibition,[5],5.37%
same,inhibition,[6],2.95%
same,inhibition,[7],-0.54%
same,inhibition,[8],1.19%
same,inhibition,[9],-0.96%
same,inhibition,[10],0.37%
same,inhibition,[11],0.54%
same,inhibition,[12],-0.56%
same,inhibition,[13],2.88%
same,inhibition,[14],0.66%
same,inhibition,[15],-0.77%
same,inhibition,[16],1.65%
same,inhibition,[17],0.01%
same,inhibition,[18],-1.37%
same,inhibition,[19],0.6%
same,inhibition,[20],-0.53%
